Sampled rows, rich in hits. Any-hit rate of the full collection: about 6.5%.
IL-1B inflam inh – inhibitors of inflammasome signaling (IL-1 beta secretion); THP-1 LPS/ATP IL-1B secretion, AlphaLISA, 16 h; active compounds read low; AID 743279; actives 4.7% (n = 360,000); activity change, % at 57.5 µM; in the data active = activity change below about -50%; inconclusive = mostly about -30% to -49%
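THP-1 cells pretreated 1 hr with compounds (up to 57.5 uM final), then stimulated with LPS (250 ng/mL final) plus ATP (1.25 mM final); secreted IL-1B measured by AlphaLISA after 16 hr, decreased signal indicating inhibition.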
HT1080NT lethal – kills 2HG-producing HT-1080-NT fibrosarcoma cells; HT-1080-NT fibrosarcoma viability, CellTiter-Glo ATP luminescence, 48 h; Potency, µM (highest dose often 46.1 µM), hits mostly cytotoxic; actives 1.6% (n = 360,000);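 note: NT is the 2HG producing partner of a matched IDH1 knockdown line; nearly all actives have a fitted effect of over 55% in size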
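Toxicity toward the 2HG-producing NT line was scored as %Activity, normalised to DMSO and no-cell wells, from CellTiter-Glo luminescence after 48 hours' treatment.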
HepG2 viability – counter-screen for TGF-b inhibitors: cytotoxicity in HepG2 cells. Potency, µM (doses to about 46.1 µM), usual class: cytotoxic. actives 0.76% (n = 410,000). HepG2 CAGA-GFP viability, ATP luminescence, 18 h
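HepG2 CAGA-GFP cells (1000/well, DMEM with 1% FBS) received compound, then TGF-beta at 500 pg/mL final, and were incubated 18 hours at 37 degrees C. Viability was read by CellTiter-Glo luminescence. Media-only wells were set as complete cell-killing and DMSO as no toxicity.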
HT1080 IDH1KD tx – toxicity to HT-1080 IDH1 knockdown cells (counter line) | HT-1080 IDH1 knockdown viability, ATP luminescence, 48 h | Potency, µM (doses to about 46.1 µM), usual class: cytotoxic | actives 2% (n = 360,000) | AID 686971
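In this qHTS, HT-1080 cells depleted of IDH1 are exposed for 48 h at 37 °C to compound titrations. Toxicity is scored from CellTiter-Glo luminescence, with DMSO as full viability and medium alone as none.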
Giardia killer – kills Giardia lamblia; actives 0.15% (n = 340,000); Giardia lamblia trophozoite viability; AID 540267; activity change, % at 7.66 µM, hits read low; in the data active = activity change below about -80%; inconclusive = between about -30% and that limit;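 note: parasites exposed to compound for two days anaerobically before the ATP read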
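Luminescent ATP signal served as the viability read-out, measured 15-30 min after adding ATP detection reagent to trophozoites that had been incubated with compounds for 48 hrs at 37 deg C anaerobically at 100 cells/well.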
TGFb SMAD3 inh – inhibitors of TGF-b signaling. HepG2 CAGA-GFP TGF-b/SMAD3 reporter, GFP fluorescence, 18 h; TGF-beta stimulated, 500 pg/mL final. Potency, µM (series often up to 46.1 µM), most hits filed as inhibitors. actives 1.2% (n = 410,000); note: nearly all actives have a fitted effect of over 65% in size
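Smad-responsive CAGA-GFP expression was quantified in HEPG2 cells exposed to compounds and 500 pg/mL final TGF-beta for 18 h at 37 degrees C; unstimulated wells defined full inhibition.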
Numbers stand for hits; – = inactive; ? = inconclusive; · = no result shown; [ ] = another dose, or the depositor's remark. Unless noted, calls come from the whole dose curve; as a rule, active = well fitted curve in the direction sought with a large enough effect; inconclusive = small, poorly fitted or top-dose-only effect, or another doubt; inactive = no such curve, though single readings can be large; an effect the other way counts as inactive or inconclusive.

SMILES | IL-1B inflam inh | HT1080NT lethal | HepG2 viability | HT1080 IDH1KD tx | Giardia killer | TGFb SMAD3 inh
Cc1cccnc1NS(=O)(=O)c1cccc([N+](=O)[O-])c1 | – | – | – | – | – | –
COc1ccc(Cn2c(=O)c3[nH]cnc3n(-c3ccccc3C)c2=O)cc1 | – | 12µM | – | 12µM | – | –
CCOC(=O)c1c(C)[nH]c(C(=O)C(C)Sc2ccc(Cl)cc2)c1C (stereo unspecified) | – | – | – | – | – | ?
CN1CCC(n2[nH]c(-c3ccccc3)c(Cc3ccccc3)c2=O)CC1 | – | – | – | ? | – | –
COc1ccc(N2Cc3ccc(OC)c(OC)c3C2=O)cc1 | – | – | – | – | – | –
OCCN1CCN(CC(O)COC(c2ccc(F)cc2)c2ccc(F)cc2)CC1 (stereo unspecified) | -79 | – | – | – | – | –
Nc1ccc(-c2nc3ccc([N+](=O)[O-])cc3[nH]2)cc1 | -80 | – | – | – | – | –
COc1ccc(C(=O)Nc2ccc(-c3n[nH]c(=S)o3)cc2)cc1 | – | – | – | – | – | –
CCSc1ccc(-c2cc(NC=O)c3ncc(-c4cccc(C(=O)NCCN(C)C)c4)n3c2)cc1 | -108 | 18µM | – | ? | · | ?
COc1cccc(N2CCN(c3c(C#N)c(C(F)(F)F)nn3C)CC2)c1 | -51 | – | – | – | – | –
CCOC(=O)c1ccc(N/C=C/C(=O)C(C)(C)C)cc1 | – | – | – | – | – | –
O=C(/C=C/c1ccc(Cl)cc1Cl)NCCSc1ccccc1 | -88 | – | – | – | – | ?
CCOC(=O)[C@]12CCCC=C1N(Cc1ccccc1)C(=O)[C@H](CC(=O)NCC1CCCCC1)C2 | ? | – | · | – | · | ·
O=C1/C(=C/c2cccc(Cl)c2)SC(=S)N1CCC(=O)N1CCCCC1CCO (stereo unspecified) | ? | – | – | – | – | –
CC1CCN(C(=O)c2cc3nc(-c4ccccc4)cc(-c4ccccc4)n3n2)CC1 | -55 | – | – | – | – | –
COc1ccccc1/C=N/Nc1cc(C)nc(N2CCOCC2)n1 | – | – | – | – | – | –
CCCCOc1ccc2c(c1)C(=O)c1cc(O)ccc1-2 | -101 | ? | – | ? | – | ?
Cc1cc(O)cc(O)c1C=NCc1ccco1 | – | ? | – | ? | – | 20µM
COc1cccc(NC(=O)COc2cccc(-n3cnnn3)c2)c1 | – | – | – | – | – | –
COc1ccccc1C(C(=O)c1ccccc1)c1ccc2ccccc2c1 (stereo unspecified) | -71 | – | · | – | · | ·
COc1ccc(C(=O)Oc2ccc(F)cc2C(=O)/C=C/c2ccc(OC)c(OC)c2)cc1 | – | ? | – | ? | – | –
Cc1ccc(Nc2nc(N3CCOCC3)nc(N3CCOCC3)n2)cc1C | -60 | – | – | – | – | –
CN(C)CCNC(=O)c1cccc(-c2cnc3c(NC=O)cc(-c4cccc(F)c4)cn23)c1 | – | ? | 13µM | ? | · | 20µM
CCc1ccc(/C=N/NC(=O)c2cc(-c3cccc([N+](=O)[O-])c3)n[nH]2)cc1 | – | 7.31µM | – | 6.51µM | – | ?
O=S(=O)(c1ccccc1)N(CC1CO1)c1ccccc1 (stereo unspecified) | – | – | – | – | – | –
COc1ccc(C2(C)NC(=O)N(CC(=O)Nc3ccc(C)cc3Br)C2=O)cc1OC (stereo unspecified) | – | – | – | – | – | –
Cc1ccc(S(=O)(=O)NC(Cc2ccccc2)C(=O)NN)cc1 (stereo unspecified) | – | – | – | – | – | –
Cc1ccccc1CSCCNC(=O)c1ccccc1 | – | – | – | – | – | –
COCCn1c(=O)c2c(nc3n2CCCN3CCc2ccc(OC)c(OC)c2)n(C)c1=O | – | – | – | – | – | –

Screening data as filed in PubChem BioAssay.
